Several values for one entry are separate records, joined by “and”; a condition that tells them apart may be missing. Equal entries are not always repeated. Inconclusive results are not listed. Activity calls are given as the source filed them. Calls follow the shape of the full dose curve. Residues, ends and D or L forms follow the SMILES beside them.

Sequence of Peroxisome proliferator-activated receptor delta (Homo sapiens) (Q03181 whole entry, looked up): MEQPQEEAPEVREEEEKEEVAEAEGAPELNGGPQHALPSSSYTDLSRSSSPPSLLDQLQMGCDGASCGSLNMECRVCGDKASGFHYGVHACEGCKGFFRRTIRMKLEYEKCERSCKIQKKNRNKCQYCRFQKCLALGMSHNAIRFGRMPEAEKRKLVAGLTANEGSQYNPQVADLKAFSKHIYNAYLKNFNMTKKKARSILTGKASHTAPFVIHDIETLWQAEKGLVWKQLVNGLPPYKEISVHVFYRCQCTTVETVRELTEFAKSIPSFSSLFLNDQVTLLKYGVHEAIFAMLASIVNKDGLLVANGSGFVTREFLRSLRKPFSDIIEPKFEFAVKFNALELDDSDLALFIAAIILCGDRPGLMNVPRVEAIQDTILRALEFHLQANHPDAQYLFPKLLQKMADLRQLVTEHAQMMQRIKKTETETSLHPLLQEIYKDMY

The target in one experiment is Bile acid receptor (Homo sapiens) (UniProt Q96RI1). The experiment is described as follows: qHTS assay for small molecule agonists of farnesoid X receptor signaling (AID 588527).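 Also: 0% = vehicle basal and 100% = reference agonist.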 As to conditions: HEK293T FXR-UAS-bla, beta-lactamase ratio, 16 h; hits give high values. A digest of the protocol: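 FXR-UAS-bla HEK293T cells (10% dialyzed FBS) preincubated 5-7 h at 37 C, then compounds at up to 92 uM for 16 h at 37 C. CCF4 beta-lactamase read-out after 2 h RT. Normalized to chenodeoxycholic acid (100 uM) and DMSO; Hill fit gave EC50 and efficacy.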
Sequence of Bile acid receptor (Homo sapiens) (Q96RI1 whole entry, looked up): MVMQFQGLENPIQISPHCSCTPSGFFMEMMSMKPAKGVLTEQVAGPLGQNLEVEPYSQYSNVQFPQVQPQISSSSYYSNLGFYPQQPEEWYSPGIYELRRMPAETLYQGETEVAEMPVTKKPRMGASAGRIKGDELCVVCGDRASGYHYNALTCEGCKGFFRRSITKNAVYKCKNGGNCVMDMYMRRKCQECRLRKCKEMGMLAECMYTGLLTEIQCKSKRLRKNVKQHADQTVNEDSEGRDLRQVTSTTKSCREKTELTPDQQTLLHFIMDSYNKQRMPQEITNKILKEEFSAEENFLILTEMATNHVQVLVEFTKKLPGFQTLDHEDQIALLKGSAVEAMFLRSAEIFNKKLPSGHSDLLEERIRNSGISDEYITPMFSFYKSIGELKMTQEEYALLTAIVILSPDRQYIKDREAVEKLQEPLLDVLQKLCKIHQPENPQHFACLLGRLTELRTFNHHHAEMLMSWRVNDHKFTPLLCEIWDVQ
In the case of `O=C1c2ccccc2C(=O)C1C(=O)C(c1ccccc1)c1ccccc1`, the activation is -2.98% (inactive).

For the compound `Cc1cc(C)nc(NS(=O)(=O)c2ccc(N)cc2)n1`, the activation is 1.04% (inactive) and -0.0754% (inactive).

For `CC(=O)O[C@]1(C(C)=O)CC[C@H]2[C@@H]3C[C@H](C)C4=CC(=O)CC[C@]4(C)[C@H]3CC[C@@]21C`, the activation is 0.881% (inactive).

Regarding `CC(O)C(=O)O` (configuration not stated), the activation was -0.922% (inactive).

As for `COc1ccc(C(=O)c2ccccc2)c(O)c1`, the activation is -3.45% (inactive) and -6.15% (inactive).

As for `Nc1nc(Cl)nc2c1ncn2[C@H]1C[C@H](O)[C@@H](CO)O1`, the activation was -0.12% (inactive).

In the case of `O=c1c(-c2ccc(O)cc2)coc2cc(O)cc(O)c12`, the activation is -3.37% (inactive).

As for `Cc1c(C)c2c(c(C)c1O)CCC(C)(COc1ccc(CC3SC(=O)NC3=O)cc1)O2` (configuration not stated), the activation is 9.23% (inactive).

With `CC(=O)N1CCN(c2ccc(OC[C@H]3CO[C@](Cn4ccnc4)(c4ccc(Cl)cc4Cl)O3)cc2)CC1`, the activation is -1.01% (inactive).

As for `CCCCOC(=O)c1ccc(O)cc1`, the activation was 2.27% (inactive).

As to `CN(C)c1ccc2nc3ccc(=[N+](C)C)cc-3sc2c1`, the activation is -2.46% (inactive).

Take `S=P(N1CC1)(N1CC1)N1CC1`: the activation was 4.46% (inactive).

For `O=c1[nH]c(=O)n([C@H]2C[C@H](O)[C@@H](CO)O2)cc1Br`, the activation was -3.6% (inactive).

Take `Cn1c(=O)c2[nH]cnc2n(C)c1=O`: the activation was 0.492% (inactive).

For the compound `Cc1ncc(CO)c(CO)c1O`, the activation was -0.349% (inactive).

`O=C(O)Cc1cccc2ccccc12`: the activation is -0.869% (inactive) and 1.54% (inactive).

In the case of `COc1ccc2[nH]cc(CCNC(C)=O)c2c1`, the activation is 0.0339% (inactive) and -2.2% (inactive) and -1.63% (inactive).

`c1ccc2sc(SSc3nc4ccccc4s3)nc2c1`: the activation was 4.39% (inactive).

On to `O=C(O)c1cc(-c2ccccc2)nc2ccccc12`, for which the activation is -1.96% (inactive).

Turning to `Cc1cc(=O)n(-c2ccccc2)n1C`, the activation is 1.08% (inactive).

As for `CCCc1c(OCCCCc2nn[nH]n2)ccc(C(C)=O)c1O`, the activation is 7.75% (inactive).

Regarding `O=C(O)c1ccc(S(=O)(=O)N(Cl)Cl)cc1`, the activation is 0.222% (inactive).

On to `O=C(c1ccccc1)c1ccccc1`, for which the activation is -1.37% (inactive) and -0.544% (inactive).

Turning to `CCCCOC(=O)CC(CC(=O)OCCCC)(OC(C)=O)C(=O)OCCCC`, the activation is 1.49% (inactive).

`CC(C)=CCC/C(C)=C/CO`: the activation is 0.54% (inactive).

Take `CCOC(=O)c1ccc(O)cc1`: the activation was 0.927% (inactive).

As to `CC(=O)Nc1ccccc1`, the activation was 3.71% (inactive).

Regarding `Oc1cccc(O)c1`, the activation was -2.84% (inactive).

For `Cc1cc(NS(=O)(=O)c2ccc(N)cc2)no1`, the activation was -1.53% (inactive).

For `CC(O)CN(CCN(CC(C)O)CC(C)O)CC(C)O` (configuration not stated), the activation was 0.352% (inactive).

Take `CC12CCC(CC1)C(C)(C)O2`: the activation is -0.483% (inactive).

`Nc1ccc(S(=O)(=O)c2ccc(N)cc2)cc1`: the activation is 5.45% (inactive) and -0.614% (inactive).

As to `O=C(O)CCCCC(=O)O`, the activation is -1.88% (inactive).

As to `COc1cc(C=O)ccc1O`, the activation is -1.98% (inactive) and -0.968% (inactive).

As to `COC(=O)[C@H](Cc1ccccc1)NC(=O)[C@@H](N)CC(=O)O` (H-Asp-Phe-OMe), the activation is -0.395% (inactive) and 1.51% (inactive).

A further experiment deals with Peroxisome proliferator-activated receptor delta (Homo sapiens) (UniProt Q03181). Briefly: qHTS assay for small molecule agonists of peroxisome proliferator-activated receptor delta signaling (AID 588534).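 Also: 0% = DMSO basal wells and 100% = positive control agonist at 10 µM.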 As to conditions: HEK293T PPARdelta-UAS-bla, beta-lactamase ratio, 18 h; series mostly up to 76.7 µM; activation: at the top concentration. The procedure, abridged:
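Agonist-mode beta-lactamase reporter readout (CCF4 dye, 2 h at RT) after 18 h at 37 °C exposure to a titration; Hill-equation fitting gave EC50 and maximal response.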
Regarding `Cc1cc(C)nc(NS(=O)(=O)c2ccc(N)cc2)n1`, the result was inactive.

Take `O=c1[nH]c(=O)n([C@H]2C[C@H](O)[C@@H](CO)O2)cc1Br`: the “activation” value was -8.9% (inactive).

Consider `Cc1ncc(CO)c(CO)c1O`, for which the “activation” value is -3.35% (inactive).

Consider `O=C(O)Cc1cccc2ccccc12`, for which the result was inactive.

As to `COc1ccc2[nH]cc(CCNC(C)=O)c2c1`, the result was inactive.

`O=C(c1ccccc1)c1ccccc1`: the result was inactive.

Regarding `CCCCOC(=O)CC(CC(=O)OCCCC)(OC(C)=O)C(=O)OCCCC`, the “activation” value was 0.765% (inactive).

Consider `CCOC(=O)c1ccc(O)cc1`, for which the “activation” value is -6.51% (inactive).

For `Oc1cccc(O)c1`, the “activation” value was -2.55% (inactive).

Consider `CC12CCC(CC1)C(C)(C)O2`, for which the “activation” value is 8.51% (inactive).

In the case of `O=C(O)CCCCC(=O)O`, the “activation” value was 3.39% (inactive).

With `COC(=O)[C@H](Cc1ccccc1)NC(=O)[C@@H](N)CC(=O)O` (H-Asp-Phe-OMe), the outcome was inactive.

The record behind these values is PubChem BioAssay (NCATS).
